Experimental data: PubChem BioAssay AID588856 (National Center for Advancing Translational Sciences (NCATS), 2011)
About 3,100 (0.76%) of roughly 410,000 compounds were called active. Calls follow the shape of the dose curve; as a rule, active = well fitted cell-killing curve with a large enough effect; inactive = no such curve, though single readings can be large or run the other way. The entries come from a sample that favours actives as a whole. A call without a number means that no potency is given here.

Assay: qHTS for Inhibitors of TGF-b: Cytotox Counterscreen
Settings: HepG2 CAGA-GFP viability, ATP luminescence, 18 h; series mostly up to 46.1 µM
Procedure, shortened: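 HepG2 CAGA-GFP cells (1000/well, DMEM with 1% FBS) received compound, then TGF-beta at 500 pg/mL final, and were incubated 18 hours at 37 degrees C. Viability was read by CellTiter-Glo luminescence. Media-only wells were set as complete cell-killing and DMSO as no toxicity.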
Potency is read from the fitted curve at half-maximal effect.

Compound	Potency
COc1ccccc1CNC(=O)c1cc(-c2cc(Cl)ccc2C)n[nH]1	inactive
CC(=O)c1ccc(NC(=O)C2CCN(S(=O)(=O)c3c(C)noc3/C=C/c3ccc(C)cc3)CC2)cc1	inactive
Cc1nc2c(OCc3cccc(Cl)c3)cccn2c1N(C)CC1CC1	inactive
CCCCC(CCCC)c1ccc(C=Nc2ccc(/C=C/c3ccnc4ccccc34)cc2)cc1	inactive
COc1ccccc1Nc1c2c(nc3ccc(NC(=O)/C=C/c4cc(OC)c(OC)c(OC)c4)cc13)CCCC2	5.62 µM (active)
CN(C)c1ccc(/C=c2\[nH]c(=O)/c(=C/c3ccc(N(C)C)cc3)[nH]c2=O)cc1	inactive
CCOc1ccc(-c2nonc2NC(=O)c2oc3ccc(C)cc3c2C)cc1OCC	inactive
C(=Nc1ccc(/C=C/c2ccnc3ccccc23)cc1)c1cc2c3c(c1)CCCN3CCC2	inactive
Nc1c(C(=O)O)cnn1-c1ccccc1	11.2 µM (active)
COc1cccc(CNC(=O)c2ccc3c(c2)sc2nc(-c4cccc(OC)c4)cn23)c1	inactive
Cc1ccc(-c2cnc(C3CC3)o2)cc1S(=O)(=O)Nc1cccc(C)c1C	inactive
CCOC(=O)c1c(C)[nH]c(C)c1C(=O)COC(=O)/C=C/c1cccc([N+](=O)[O-])c1	inactive
CN1C(=O)c2[nH]nc(-c3ccc(F)cc3)c2C1c1ccccn1 (stereo not given)	inactive
O=c1cc(-c2ccccc2)n2c(SCc3ccccc3)nnc2[nH]1	inactive
CCCOc1ccc(N2CC(C(=O)Nc3ccccn3)CC2=O)cc1 (stereo not given)	inactive
O=C(O)C1CCC(CNS(=O)(=O)c2ccc(Br)cc2)CC1 (stereo not given)	15.8 µM (active)
Cc1ccc(N(C)C(=O)C2CCN(S(=O)(=O)c3ccc4c(c3)CCCN4C(=O)C3CCC3)CC2)cc1	inactive
Cc1ccc(CCNC(=O)c2ccc(CS(=O)(=O)Cc3cccc(C)c3)o2)cc1	inactive
Cc1ccc(OCC(=O)OCc2cc(=O)n3nc(C4CC4)sc3n2)cc1	inactive
CCOCCCNC(=O)c1c(NC(=O)c2nc(SC)ncc2Cl)sc2c1CCCC2	inactive
Oc1cccc2cc(-c3ccncc3)cnc12	2.82 µM (active)
COc1ccc(C(=O)Nc2cccc(C(=O)OCc3cc(=O)n4c5c(sc4n3)CCCC5)c2)cc1	inactive
Brc1cccc[n+]1Cc1cccc(C[n+]2ccccc2Br)c1	inactive
CCOC(=O)N1CCc2c(sc3c2C(=O)NC(c2ccccc2F)N3)C1 (stereo not given)	inactive
CN(C)C1=NC[C@H](Cc2ccccc2)N1CCc1ccc(F)cc1	inactive

Compound	Potency
CCCSC(=S)NC1CCS(=O)(=O)C1 (stereo not given)	11.2 µM (active)
COc1cc(/C=C/C(=O)O)cc(S(=O)(=O)Nc2ccccc2SC)c1OC	inactive
COc1ccc(N2CCN(c3nc(-c4ccccc4F)nc4ccccc34)CC2)cc1	inactive
CCOC(=O)c1c(C)oc2nc(C)nc(N(CC(C)C)CC(C)C)c12	inactive
CCN(CC)/[N+]([O-])=N/OCOC(=O)Cc1c(C)n(C(=O)c2ccc(Cl)cc2)c2ccc(OC)cc12	inactive
CCC(=O)N1CCc2cc(Br)cc(S(=O)(=O)CCC(=O)NCCc3ccc(OC)c(OC)c3)c21	inactive
Cc1ccc(NC(=O)c2nc(S(=O)(=O)Cc3cccc(C)c3)ncc2Cl)cc1	7.08 µM (active)
O=C(C1CCC(Cn2c(=O)c3sccc3n(Cc3ccccc3F)c2=O)CC1)N1CCCCC1 (stereo not given)	inactive
Cc1cc(C)cc(Nc2ncnc3onc(-c4ccc(F)cc4)c23)c1	inactive
CCc1nc2c(OCc3ccc(Cl)cc3Cl)cccn2c1N(C)C(=O)C(C)C	inactive
O=C1C2C(c3ccccc3)CC=CC2C(c2ccoc2)N1Cc1ccccc1 (stereo not given)	inactive
O=C(NCCCN1CCN(c2ccc(F)cc2)CC1)Nc1ccc([N+](=O)[O-])cc1	inactive
COc1ccc(Cl)cc1NC(=O)C(C)Sc1nc2c(c(=O)[nH]1)CCCC2 (stereo not given)	inactive
CCCCCn1c(CCNC(=O)c2ccc(F)cc2)nc2ccccc21	inactive
CCCOc1ccc(C(=O)C(CCC(CNCC)C(=O)c2ccc(OCCC)cc2)CNCC)cc1 (stereo not given)	3.16 µM (active)
O=C1C=CC(=O)N1c1ccc(N2CCCCC2)cc1	17.8 µM (active)
CN1c2ccc(C=O)c3c(C=O)ccc(c23)N(C)C1(C)C	11.2 µM (active)
COc1ccc(-c2nc(CN3CCC(C(=O)NCc4ccccc4)CC3)c(C)o2)cc1OC	inactive
CCc1ccc(-c2nn(-c3ccccc3C)cc2C(=O)N2CCN(C3CCS(=O)(=O)C3)CC2)cc1 (stereo not given)	inactive
Cc1ccc2nc(NC(=O)c3nc(SCc4ccccc4F)ncc3Cl)sc2c1	inactive
COc1ccccc1CNS(=O)(=O)c1cc(Br)cc2c1N(C(C)=O)C(C)C2 (stereo not given)	inactive
CSc1ncc(Cl)c(C(=O)Nc2ccc(S(=O)(=O)N3CCCC(C)C3)cc2)n1 (stereo not given)	inactive
COc1cccc(Cn2c(CNS(=O)(=O)c3ccc(Cl)s3)nc3cccnc32)c1	inactive
COc1cc(OC)c(C2C=C(C(=O)O)Nc3ncnn32)cc1OC (stereo not given)	inactive
CN(Cc1ccccc1)c1ccc(/C=C/c2ccnc3ccccc23)cc1	inactive

Compound	Potency
COc1ccc(-c2nc(=N)sn2-c2ccccc2)cc1	inactive
CCCCC(=O)N(C)c1c(CC)nc2c(OCc3ccc(S(C)(=O)=O)cc3)cccn12	inactive
CSc1nc(-c2ccccc2)nc(C(Cl)Cl)n1	5.01 µM (active)
Cc1ccc(-c2cn3c(n2)sc2cc(C(=O)NCc4cccs4)ccc23)c(C)c1	inactive
COc1ccc(-c2nc3ccc(C(=O)NCc4ccc(C)cc4)cc3nc2-c2ccc(OC)cc2)cc1	inactive
CCOc1ccccc1N(CC)C(=O)Nc1cn(C)c(=O)c2ccccc12	inactive
COc1ccc(NC(=O)Cn2c(=O)n(CCC(C)C)c(=O)c3cccnc32)cc1Cl	inactive
Cc1cccc(OCC(O)CN2CCN(CCN3C(=O)c4cccc5cccc(c45)C3=O)CC2)c1C (stereo not given)	12.6 µM (active)
CCC(C)CN1CCC(CO)(Cc2ccccc2Cl)CC1 (stereo not given)	inactive
Clc1cccc[n+]1CCCC[n+]1ccccc1Cl	inactive
O=C(CSc1nc2ccc(Nc3nc(N4CCOCC4)nc(N4CCOCC4)n3)cc2s1)NCc1ccco1	inactive
Cc1cc(C)c(NC(=O)CN2C(=O)c3cccnc3Oc3ccc(Cl)cc32)c(C)c1	inactive
CCOc1ccc(-c2n[nH]c3c2C(c2ccccc2OC)N(c2ccc(Br)cc2)C3=O)cc1 (stereo not given)	inactive
O=C(CSc1oc(-c2ccc(F)cc2)nc1S(=O)(=O)c1ccc(Br)cc1)NC1CCCCC1	inactive
Cc1ccccc1CNC(=O)C1CCCN(S(=O)(=O)N(C)c2ccc(F)cc2)C1 (stereo not given)	inactive
Cc1cccc(-n2ncc(C(=O)N3CCC(C)CC3)c2C2CCN(C(=O)OC(C)(C)C)CC2)c1	inactive
Cc1cccc(C)c1-n1ncc(C(=O)NCCCN2CCCCC2)c1C1CCN(C(=O)OC(C)(C)C)CC1	inactive
Cn1c(SCC(=O)Nc2cccc(NC(=O)c3cccs3)c2)nnc1-c1ccncc1	inactive
OC(CN=c1sc2ccccc2n1CC(O)COc1ccccc1)COc1ccccc1 (stereo not given)	14.1 µM (active)
CCCCC(O)(CCCC)C(=O)NN(C(=O)CCl)c1ccccc1	inactive
O=C(NCc1ccc(Cl)cc1)c1ccc2c(c1)nnn2C1CCCC1	inactive
O=C(NCCN1CCN(Cc2ccccc2)CC1)c1cc2c(=O)[nH]c3ccccc3c2s1	inactive
Cc1c(CN2CCC(CO)(CCOc3ccccc3)CC2)[nH]c2ccc(Cl)cc12	20 µM (active)
CCCC(O)(CCC)C(=O)NN(C(=O)CCl)c1cccc(C)c1	20 µM (active)
CC(C)Cn1c(=O)c2ccccc2n2c(-c3cccc(Cl)c3)nnc12	inactive

Compound	Potency
O=C(Nc1ccc([N+](=O)[O-])cc1)c1cnn2c1NC(=C1CC1)C=C2C(F)F	inactive
Cc1cccc(NC(=O)Nc2ccc3c(c2)OCO3)n1	22.4 µM (active)
CN(C)c1ccc(C=Nc2ccc(/C=C/c3ccnc4ccccc34)cc2)cc1	inactive
CCOc1ccc(NC(=O)CN(Cc2ccccc2)S(=O)(=O)c2ccc(Cl)cc2)cc1	inactive
CC1=C(C(=O)Nc2ccccc2)C(c2ccc(C)cc2)n2nc(SCc3ccccc3C)nc2N1 (stereo not given)	inactive
CC(=O)Nc1cccc(NC(=O)CSc2nccn2Cc2ccc3c(c2)OCO3)c1	inactive
O=C(c1cnn2c1NC(=C1CC1)C=C2C(F)F)N1CCc2ccccc2C1	inactive
CCN(CC)/[N+]([O-])=N/Oc1cc(O/[N+]([O-])=N/N2CCCC2CO)c([N+](=O)[O-])cc1[N+](=O)[O-] (stereo not given)	inactive
CCOc1ccc(Nc2c(S(=O)(=O)c3ccccc3)cnc3ccccc23)cc1	inactive
Cc1cc2nc(-c3ccc(NC(=O)c4cc5ccccc5o4)cc3)oc2cc1C	inactive
Cn1nnnc1SCc1cc(=O)[nH]c2ccccc12	inactive
CCOc1ccc(C(=O)/C=C/c2cn(CC(O)CN3CCCCCC3)c3ccccc23)cc1 (stereo not given)	11.2 µM (active)
COc1ccc2oc(-c3ccc(C)c(NC(=O)c4sc5ccccc5c4Cl)c3)nc2c1	inactive
CC(C)S(=O)(=O)c1oc(-c2ccc(F)cc2)nc1S(=O)(=O)c1ccc(F)cc1	2 µM (active)
N=c1n(Cc2ccc(Cl)cc2)c2ccccc2n1CC(O)c1ccco1 (stereo not given)	12.6 µM (active)
O=C(CC1Nc2ccccc2NC1=O)Nc1ccccc1 (stereo not given)	12.6 µM (active)
COc1cc2nc(NCC(C)c3ccccc3)n3nc(-c4ccccc4)nc3c2cc1OC (stereo not given)	inactive
CCCCCCCNc1ccc(/C=C/c2ccnc3ccccc23)cc1	inactive
OC(c1ccc(F)cc1)c1ncc(-c2cccc(C(F)(F)F)c2)[nH]1 (stereo not given)	inactive
CCOC(=O)CSc1nc2c(c(=O)n(Cc3ccccc3Cl)c(=O)n2C)n1C	inactive
COc1cc(/C=C/c2ccc(/C=C/c3cc(OC)c(OC)c(OC)c3)cc2)cc(OC)c1OC	inactive
Brc1nc2ncnc(NCc3ccco3)c2[nH]1	inactive
Cc1[nH]c2ccccc2c1C(=O)C(=O)N(C)c1ccccc1	inactive
O=C(NCC1CC1)C1(C(F)(F)F)C/C(=C\CCO)CCCO1 (stereo not given)	inactive
Cc1ccc2oc(C(=O)Nc3ccc(S(=O)(=O)N4CCCCCC4)cc3)cc(=O)c2c1	inactive
